Measured values published in PubChem BioAssay AID651598 (Sanford-Burnham Center for Chemical Genomics, 2012).
Values joined by “and” are separate entries in the source; they are usually repeats but may differ in a detail not shown here. Identical values can stand only once.

Molecular target: Apelin receptor (Homo sapiens) (UniProt P35414)
Experiment: apelin receptor (APJ) antagonists, SAR follow-up, counter-screen for CXCR6 antagonist project, cell-based, beta-arrestin, DiscoveRx, panel, CHO-K1 (AID 651598)
Details: CHO-K1 PathHunter beta-arrestin luminescence, antagonist mode; run 2, at 80 µM (top of the series)

Apelin receptor (Homo sapiens), sequence (P35414 whole entry, looked up): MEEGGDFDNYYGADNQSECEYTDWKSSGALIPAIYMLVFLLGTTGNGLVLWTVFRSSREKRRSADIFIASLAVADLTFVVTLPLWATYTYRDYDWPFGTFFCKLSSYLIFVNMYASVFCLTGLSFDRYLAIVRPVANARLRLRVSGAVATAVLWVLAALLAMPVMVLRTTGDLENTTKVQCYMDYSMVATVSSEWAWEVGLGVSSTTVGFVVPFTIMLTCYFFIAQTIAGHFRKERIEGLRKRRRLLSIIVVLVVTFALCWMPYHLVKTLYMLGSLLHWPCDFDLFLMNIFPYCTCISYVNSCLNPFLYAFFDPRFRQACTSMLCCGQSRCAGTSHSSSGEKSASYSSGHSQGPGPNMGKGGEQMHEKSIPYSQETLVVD

Row | SMILES | inhibition
1 | COc1cc(C(=O)NC2CCN(CC(=O)Nc3ccccc3)CC2)cc(OC)c1OC | 4.86%
2 | COc1cc(C(=O)NC2CC3CCC(C2)N3CC(=O)Nc2ccccc2)cc(OC)c1OC (stereo not drawn) | -3.64% and 3.22%
3 | COc1cc(C(=O)NC2CC3CCCC(C2)N3CC(=O)Nc2ccccc2)cc(OC)c1OC (stereo not drawn) | 11.6% and 7.3% and -8.97%
